# Test results published in PubChem BioAssay AID1159580 (chemical genetic matrix, 2015).
# Several values for one entry are separate records, joined by “and”; a condition that tells them apart may be missing. Equal values may be shown once. Hit rate of the full screen: of about 5,500 compounds, about 2,000 (36%) were called active. About 18% were inconclusive and are not listed. Rule as the data show it: active = normalized growth mostly below about 0.91 (no sharp cut-off); inconclusive = no clear call, values can overlap the other calls; inactive = mostly above about 0.92. The list shows a part of the results.
# Assay: chemical genetic growth profiling, strain panel (AID 1159580);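 also: tested at 20 µM; growth read once vehicle control cultures reached saturation at 30 °C; 1 = growth at the plate median or of vehicle wells; lower values mean less growth of the strain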
# Details: S. cerevisiae deletion strains, growth OD
structure (smiles),measurement,setting,value
O=C(Oc1cc(O)cc2c1C[C@@H](OC(=O)c1cc(O)c(O)c(O)c1)[C@@H](c1cc(O)c(O)c(O)c1)O2)c1cc(O)c(O)c(O)c1,normalized growth,"locus YAL021C, strain ccr4, stronger effect = lower value",1.01 (inactive)
same,normalized growth,"locus YAL026C, strain drs2, stronger effect = lower value",0.988 (inactive)
same,normalized growth,"locus YAL030W, strain snc1, stronger effect = lower value",1.01 (inactive)
same,normalized growth,"locus YBL061C, strain skt5, stronger effect = lower value",1.01 (inactive)
same,normalized growth,"locus YBR009C, strain hhf1, stronger effect = lower value",1.01 (inactive)
same,normalized growth,"locus YBR021W, strain FUR4, stronger effect = lower value",1.05 (inactive)
same,normalized growth,"locus YBR023C, strain chs3, stronger effect = lower value",1.02 (inactive)
same,normalized growth,"locus YBR171W, strain sec66, stronger effect = lower value",0.994 (inactive)
same,normalized growth,"locus YBR229C, strain ROT2, stronger effect = lower value",0.482 (active)
same,normalized growth,"locus YBR231C, strain swc5, stronger effect = lower value",1.02 (inactive)
same,normalized growth,"locus YBR279W, strain paf1, stronger effect = lower value",1.01 (inactive)
same,normalized growth,"locus YCL011C, strain gbp2, stronger effect = lower value",0.979 (inactive)
same,normalized growth,"locus YCL016C, strain dcc1, stronger effect = lower value",1.01 (inactive)
same,normalized growth,"locus YCL029C, strain bik1, stronger effect = lower value",0.668 (active)
same,normalized growth,"locus YCL061C, strain MRC1, stronger effect = lower value",0.983 (inactive)
same,normalized growth,"locus YCL069W, strain vba3, stronger effect = lower value",0.992 (inactive)
same,normalized growth,"locus YCR088W, strain abp1, stronger effect = lower value",0.992 (inactive)
same,normalized growth,"locus YDL005C, strain med2, stronger effect = lower value",1.01 (inactive)
same,normalized growth,"locus YDL035C, strain GPR1, stronger effect = lower value",0.133 (active)
same,normalized growth,"locus YDL040C, strain nat1, stronger effect = lower value",0.998 (inactive)
same,normalized growth,"locus YDL074C, strain BRE1, stronger effect = lower value",0.334 (active)
same,normalized growth,"locus YDL101C, strain DUN1, stronger effect = lower value",0.147 (active)
same,normalized growth,"locus YDL185W, strain tfp1, stronger effect = lower value",0.872 (active)
same,normalized growth,"locus YDL192W, strain arf1, stronger effect = lower value",0.638 (active)
same,normalized growth,"locus YDR001C, strain nth1, stronger effect = lower value",0.986 (inactive)
same,normalized growth,"locus YDR069C, strain doa4, stronger effect = lower value",1 (inactive)
same,normalized growth,"locus YDR101C, strain arx1, stronger effect = lower value",0.806 (active)
same,normalized growth,"locus YDR137W, strain rgp1, stronger effect = lower value",0.99 (inactive)
same,normalized growth,"locus YDR159W, strain sac3, stronger effect = lower value",1.04 (inactive)
same,normalized growth,"locus YDR162C, strain NBP2, stronger effect = lower value",0.0879 (active)
same,normalized growth,"locus YDR195W, strain ref2",1 (inactive)
same,normalized growth,"locus YDR297W, strain sur2, stronger effect = lower value",1.02 (inactive)
same,normalized growth,"locus YDR318W, strain mcm21, stronger effect = lower value",0.736 (active)
same,normalized growth,"locus YDR334W, strain swr1, stronger effect = lower value",0.996 (inactive)
same,normalized growth,"locus YDR335W, strain msn5, stronger effect = lower value",1.01 (inactive)
same,normalized growth,"locus YDR388W, stronger effect = lower value",0.759 (active)
same,normalized growth,"locus YDR392W, strain spt3, stronger effect = lower value",1.02 (inactive)
same,normalized growth,"locus YDR502C, strain sam2, stronger effect = lower value",0.52 (active)
same,normalized growth,"locus YEL003W, strain gim4, stronger effect = lower value",0.983 (inactive)
same,normalized growth,"locus YEL037C, strain rad23, stronger effect = lower value",0.982 (inactive)
same,normalized growth,"locus YEL061C, strain CIN8 (second series), stronger effect = lower value",1 (inactive)
same,normalized growth,"locus YEL061C, strain CIN8, stronger effect = lower value",0.438 (active)
same,normalized growth,"locus YER015W, strain faa2, stronger effect = lower value",0.989 (inactive)
same,normalized growth,"locus YER016W, strain bim1, stronger effect = lower value",1.02 (inactive)
same,normalized growth,"locus YER110C, stronger effect = lower value",0.956 (inactive)
same,normalized growth,"locus YER111C, strain swi4, stronger effect = lower value",0.974 (inactive)
same,normalized growth,"locus YER155C, strain BEM2 (second series), stronger effect = lower value",0.975 (inactive)
same,normalized growth,"locus YER155C, strain BEM2, stronger effect = lower value",0.775 (active)
same,normalized growth,"locus YER167W, strain BCK2, stronger effect = lower value",0.492 (active)
same,normalized growth,"locus YFR010W, strain ubp6, stronger effect = lower value",0.997 (inactive)
same,normalized growth,"locus YGL078C, strain dbp3, stronger effect = lower value",0.99 (inactive)
same,normalized growth,"locus YGL086W, strain mad1, stronger effect = lower value",0.431 (active)
same,normalized growth,"locus YGL167C, strain pmr1, stronger effect = lower value",1.01 (inactive)
same,normalized growth,"locus YGL173C, strain kem1, stronger effect = lower value",1.02 (inactive)
same,normalized growth,"locus YGL227W, strain vid30, stronger effect = lower value",0.994 (inactive)
same,normalized growth,"locus YGL240W, strain doc1, stronger effect = lower value",1.05 (inactive)
same,normalized growth,"locus YGL248W, strain PDE1, stronger effect = lower value",0.24 (active)
same,normalized growth,"locus YGL253W, strain hxk2, stronger effect = lower value",1.03 (inactive)
same,normalized growth,"locus YGR078C, strain PAC10, stronger effect = lower value",0.621 (active)
same,normalized growth,"locus YGR135W, strain pre9, stronger effect = lower value",0.62 (active)
same,normalized growth,"locus YGR252W, strain gcn5, stronger effect = lower value",0.658 (active)
same,normalized growth,"locus YHR013C, strain ard1, stronger effect = lower value",1.02 (inactive)
same,normalized growth,"locus YHR027C, strain rpn1, stronger effect = lower value",1.02 (inactive)
same,normalized growth,"locus YHR030C, strain SLT2, stronger effect = lower value",1.01 (inactive)
same,normalized growth,"locus YHR079C, strain IRE1 (second series), stronger effect = lower value",0.79 (active)
same,normalized growth,"locus YHR079C, strain IRE1, stronger effect = lower value",1 (inactive)
same,normalized growth,"locus YHR094C, strain hxt1, stronger effect = lower value",0.932 (inactive)
same,normalized growth,"locus YHR129C, strain ARP1, stronger effect = lower value",0.337 (active)
same,normalized growth,"locus YHR142W, strain chs7, stronger effect = lower value",1.01 (inactive)
same,normalized growth,"locus YHR200W, strain rpn10, stronger effect = lower value",0.661 (active)
same,normalized growth,"locus YIL066C, strain RNR3, stronger effect = lower value",0.096 (active)
same,normalized growth,"locus YIL073C, strain SPO22, stronger effect = lower value",0.241 (active)
same,normalized growth,"locus YIL125W, strain kgd1, stronger effect = lower value",0.958 (inactive)
same,normalized growth,"locus YIR030C, strain dcg1, stronger effect = lower value",0.889 (active)
same,normalized growth,"locus YJL092W, strain hpr5, stronger effect = lower value",0.989 (inactive)
same,normalized growth,"locus YJL095W, strain BCK1 (second series), stronger effect = lower value",1.02 (inactive)
same,normalized growth,"locus YJL095W, strain BCK1, stronger effect = lower value",0.115 (active) and 0.99 (inactive)
same,normalized growth,"locus YJL115W, strain asf1, stronger effect = lower value",1 (inactive)
same,normalized growth,"locus YJL129C, strain trk1, stronger effect = lower value",1.03 (inactive)
same,normalized growth,"locus YJL134W, strain LCB3, stronger effect = lower value",0.551 (active)
same,normalized growth,"locus YJL154C, strain vps35, stronger effect = lower value",0.988 (inactive)
same,normalized growth,"locus YJL164C, strain tpk1, stronger effect = lower value",1.01 (inactive)
same,normalized growth,"locus YJL166W, strain qcr8, stronger effect = lower value",1.04 (inactive)
same,normalized growth,"locus YJL168C, strain set2, stronger effect = lower value",0.937 (inactive)
same,normalized growth,"locus YJL187C, strain SWE1 (second series), stronger effect = lower value",0.104 (active)
